Records with an inconclusive call do not appear. Activity calls are given as the source filed them. The calls were made as follows: active = hit-call score of the fitted dose curve at least 0.9, where 1 is the maximum; inconclusive = response in the unintended direction; inactive = score below 0.9.

From PubChem BioAssay (EPA / NIEHS) come the findings set out here.

The experiment deals with Androgen receptor (Homo sapiens) (UniProt P10275). The experiment is described as follows: ATG_AR_TRANS: Attagene TRANS-FACTORIAL HepG2 Assay for human Androgen Receptor (AR) (AID 2282973). Conditions: HepG2 Attagene TRANS-FACTORIAL AR reporter transcription. As to the method: ATG_TRANS is a cell-based, multiplexed-readout assay that uses HepG2, a human liver cell line, with measurements taken at 24 hours after chemical dosing in a 24-well plate.ATG_AR_TRANS is one of 30 assay component(s) measured or calculated from the ATG_TRANS assay. It is designed to make measurements of mRNA induction, a form of inducible reporter, as detected with fluorescence intensity signals by Reverse transcription polymerase chain reaction (RT-PCR) and Capillary electrophoresis technology.Data from the assay component ATG_AR_TRANS was analyzed into 1 assay endpoint. This assay endpoint, ATG_AR_TRANS, was analyzed in the positive analysis fitting direction relative to DMSO as the negative control and baseline of activity. Using a type of inducible reporter, measures of mRNA for gain-of-signal activity can be used to understand the reporter gene at the transcription factor-level as they relate to the gene AR. Furthermore, this assay endpoint can be referred to as a primary readout, because this assay has produced multiple assay endpoints where this one serves a reporter gene function. To generalize the intended target to other relatable targets, this assay endpoint is annotated to the nuclear receptor intended target family, where the subfamily is steroidal.
Androgen receptor (Homo sapiens), sequence (P10275 whole entry, looked up): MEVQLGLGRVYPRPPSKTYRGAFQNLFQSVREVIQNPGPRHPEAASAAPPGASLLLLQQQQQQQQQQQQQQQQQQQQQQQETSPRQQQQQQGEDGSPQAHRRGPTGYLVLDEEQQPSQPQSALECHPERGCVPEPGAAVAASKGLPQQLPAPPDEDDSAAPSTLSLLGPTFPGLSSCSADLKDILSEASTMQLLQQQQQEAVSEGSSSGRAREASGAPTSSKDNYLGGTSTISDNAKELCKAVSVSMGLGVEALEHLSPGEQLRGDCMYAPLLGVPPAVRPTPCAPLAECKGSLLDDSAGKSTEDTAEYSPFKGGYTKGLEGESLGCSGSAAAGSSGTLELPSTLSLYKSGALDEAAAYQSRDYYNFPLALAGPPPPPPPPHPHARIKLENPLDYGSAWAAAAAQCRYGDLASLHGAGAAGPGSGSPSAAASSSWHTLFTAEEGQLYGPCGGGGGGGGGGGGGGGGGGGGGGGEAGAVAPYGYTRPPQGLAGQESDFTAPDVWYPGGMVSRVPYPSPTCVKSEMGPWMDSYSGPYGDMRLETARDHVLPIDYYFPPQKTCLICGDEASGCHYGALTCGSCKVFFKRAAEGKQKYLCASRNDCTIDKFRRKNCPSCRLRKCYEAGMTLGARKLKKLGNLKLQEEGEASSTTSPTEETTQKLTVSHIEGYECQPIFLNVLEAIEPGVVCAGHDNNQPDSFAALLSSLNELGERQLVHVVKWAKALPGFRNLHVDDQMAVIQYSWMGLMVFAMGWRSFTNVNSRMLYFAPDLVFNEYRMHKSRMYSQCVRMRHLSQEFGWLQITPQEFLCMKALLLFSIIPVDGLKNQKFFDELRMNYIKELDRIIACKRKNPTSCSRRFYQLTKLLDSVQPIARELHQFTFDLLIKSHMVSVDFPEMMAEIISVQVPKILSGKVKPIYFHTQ
Human liver HepG2 cells are transiently transfected with multiple reporter transcription units (MRTUs) in 6-well plates using FuGene 6 reagent (Roche; 3 ml FuGene/1 mg DNA). The MRTU constructs are regulated by a cis-regulating element (promoter). […] A major difference between the CIS and TRANS system is that in CIS activities of endogenous TFs are measured, whereas the TRANS assay evaluates changes in activities of exogenous, chimeric NR-Gal4 proteins. […] At the end of 24 hour incubation, total RNA was isolated using TriZol reagent (Invitrogen). The isolated RNA is then reverse-transcribed using oligo(dT) primer and Mo-MLV reverse transcriptase (Invitrogen) with DNAse I (Ambion) treatment for 30 min. The one-tenth of the produced cDNA was amplified by PCR using Taq DNA polymerase (Invitrogen) and two reporter sequence-specific primers. The PCR products were fluorescently labeled by primer extension with 6-arboxyfluorescein (6-FAM) 5'-labeled reporter sequence-specific primer (2 min at 95 C, 20 s at 68 C and 10 min at 72 C) and these products were digested with 5U of HpaI (New England Biolabs) for 2h at 37 C. The fragments were purified using Qiaquick PCR columns (Qiagen), analyzed on an ABI 3130xL genetic analyzer (Applied Biosystems) with peak positions identified by using a set of X-rhodamine (ROX)-labeled MapMarker1000 molecular weight standards (BioVentures). The raw capillary electrophoresis data was processed using Attagraph software (Attagene).
In the case of `NC(=O)CCl`, the outcome was inactive.
For `Cc1ccccc1OP(=O)(Oc1ccccc1C)Oc1ccccc1C` the value was “inactive”; for `CC1(C)COP(Oc2ccccc2)OC1`, “inactive”; for `CNC(=O)N(C)c1nc2ccccc2s1`, “inactive”.
As to `C=CC(Cl)CCl` (stereo not given), the outcome was inactive.
For `CCOC(=O)Cc1ccccc1` the value was “inactive”.
For `CCOC(=O)c1ccccc1S(=O)(=O)NC(=O)Nc1nc(Cl)cc(OC)n1` the value was “inactive”.
For `O=C(Cl)OCCOCCOC(=O)Cl` the value was “inactive”; for `COCCl`, “inactive”.
In the case of `O=C(CCl)Nc1ccccc1`, the compound was called inactive.
For `NC(=O)c1ccc(N)nc1` the value was “inactive”; for `C=CC(=O)[O][Sn]([CH2]CCC)([CH2]CCC)[CH2]CCC`, “inactive”; for `Cc1cc(Cl)ccc1OCCCC(=O)O`, “inactive”.
Regarding `Brc1ccc(Oc2c(Br)cc(Br)cc2Br)c(Br)c1`, the outcome was inactive.
As to `O=S1(=O)OC(c2cc(Br)c(O)c(Br)c2)(c2cc(Br)c(O)c(Br)c2)c2ccccc21`, the outcome was inactive.
Regarding `CC(=O)C(F)(F)C(F)(F)F`, the outcome was inactive.
For `c1cc[c]([Sb]([c]2ccccc2)[c]2ccccc2)cc1` the value was “inactive”; for `COP(=S)(OC)Oc1cc(Cl)c(I)cc1Cl`, “inactive”.
For `CC(C)N(C(=O)CCl)c1ccccc1` the value was “inactive”; for `CCCCOP(=O)(CCCC)OCCCC`, “inactive”; for `OC(c1ccc(Cl)cc1)(c1ccc(Cl)cc1)c1cccnc1`, “inactive”.
For `O=C(NC(=O)c1c(F)cccc1F)Nc1cc(Cl)c(Oc2ncc(C(F)(F)F)cc2Cl)c(Cl)c1` the value was “inactive”; for `C=CCOC(F)(C(F)(F)F)C(F)(F)F`, “inactive”.
As to `O=S(=O)(F)C(F)(F)C(F)(F)C(F)(F)C(F)(F)F`, the call was inactive.
Take `O=C1C=CC(=O)c2ccccc21`: the outcome was inactive.
For `BrCC(Br)c1ccccc1` (stereo not given) the value was “inactive”; for `O=NN1CCCCCC1`, “inactive”; for `O=C(N[C@H]1CN2CCC1CC2)c1ccc2c(c1)OCCO2`, “inactive”.
For `COC(F)(C(F)(F)C(F)(F)F)C(F)(C(F)(F)F)C(F)(F)F` (stereo not given) the value was “inactive”.
With `COc1ccc([N+](=O)[O-])cc1O`, the compound was classed as inactive.
For `CCC(C)(C#N)N=NC(C)(C#N)CC` (stereo not given) the value was “inactive”; for `OC(Cc1ccccc1Cl)(Cn1[nH]cnc1=S)C1(Cl)CC1` (stereo not given), “inactive”.
For `Cc1cc(C(C)(C)c2ccc(O)c(C)c2)ccc1O` the value was “inactive”.
For `Cc1ccc(CCl)cc1` the value was “inactive”.
Take `[Cl][Sn]([c]1ccccc1)([c]1ccccc1)[c]1ccccc1`: the call was inactive.
Regarding `O=C1c2ccccc2C(=O)C1C(=O)C(c1ccccc1)c1ccc(Cl)cc1` (stereo not given), the compound was classed as inactive.
Consider `CCOP(=S)(OCC)OP(=S)(OCC)OCC`, for which the call was inactive.
For `N#Cc1ccccc1N` the value was “inactive”.
On to `O=C(O)COc1cc(Cl)c(Cl)cc1Cl`, for which the result was inactive.
For `CCOP(=S)(OCC)SCS(=O)(=O)C(C)(C)C` the value was “inactive”.
